# Test results taken from the supplement of paper PMC10981050.
# Where “and” joins values, the source holds several entries; their conditions need not be identical. Identical values can stand only once. Counter-ions that a name gives are not always drawn.
# How the values were obtained:
# Assay in all cases: cell viability relative to vehicle control; higher = less cytotoxic
# Details in all cases: 10 µM
# K562 = tested on: K562
# Method in brief: (§1)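 Screening covered the Selleck bioactive, kinase and epigenetic probe libraries, less identity-inconsistent compounds, on CRISPR-edited mutant clones and isogenic wild-type clones of four leukaemia lines. Cells, at 2000 per well in 50 µL medium, received a single 10 µM acoustically dispensed dose. After 48 h the supernatant was removed and CellTiter-Glo luminescence was read. Viability was analysed in Genedata Screener as percent of the on-plate vehicle control.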
# MARIMO = tested on: MARIMO
# Method in brief: as §1
# MOLM14 = tested on: MOLM14
# Method in brief: as §1
# OCI-AML2 = tested on: OCI-AML2
# Method in brief: as §1
Compound,cell viability (K562; SRSF2 genotype: SRSF2 P95H/wt),cell viability (K562; SRSF2 genotype: SRSF2 wt/wt),cell viability (MARIMO; SRSF2 genotype: SRSF2 P95H/wt),cell viability (MARIMO; SRSF2 genotype: SRSF2 wt/wt),cell viability (MOLM14; SRSF2 genotype: SRSF2 P95H/wt),cell viability (MOLM14; SRSF2 genotype: SRSF2 wt/wt),cell viability (OCI-AML2; SRSF2 genotype: P95H/wt),cell viability (OCI-AML2; SRSF2 genotype: wt/wt)
CN(C)c1ccc2nc3ccc(=[N+](C)C)cc-3sc2c1 [Methylene Blue],33.4% and 27.2%,17.1%,13.1%,14.2%,5.69%,2.58%,5.27%,7.07%
C=C1C(=O)O[C@H]2[C@H]1CC/C(C)=C/CC[C@@]1(C)O[C@@H]21 [Parthenolide ((-)-Parthenolide)],18.9% and 9.99%,26.7%,8.78%,8.07%,1.59%,0.67%,0.71%,0.34%
Cc1ccc(C(=O)N(CCCN)[C@@H](c2oc3cc(Cl)ccc3c(=O)c2Cc2ccccc2)C(C)C)cc1,0.65% and 0.76%,0.52%,0.39%,0.45%,0.45%,0.45%,0.35%,0.4%
O=S(=O)(c1ccccc1)c1cnc2c(N3CCNCC3)cccc2c1,93.9%,94.6%,95%,95%,98.7%,100%,101%,93.2%
CC(=O)N1c2ccc(-c3ccc(C(=O)O)cc3)cc2[C@H](Nc2ccc(Cl)cc2)C[C@@H]1C,59.6% and 63.6%,74.7%,23.6%,28.7%,16.3%,14.4%,7.87%,17.8%
O=C1C[C@@H](c2ccc(O[C@@H]3O[C@H](CO)[C@@H](O)[C@H](O)[C@H]3O)cc2)Oc2cc(O)ccc21 [Liquiritin],92.3% and 81.1%,83.8%,83.3%,90.1%,86.4%,89%,96.5%,91.4%
CCC(=O)Nc1cccc(Oc2nc(Nc3ccc(N4CCN(C)CC4)cc3OC)ncc2Cl)c1,90.9% and 97.3%,90.6%,70.3%,68.3%,39.9%,40.7%,61.2%,59.2%
NC(=O)c1cnc(N[C@@H]2CCCC[C@@H]2N)nc1Nc1cccc(-n2nccn2)c1,16.9% and 18.1%,15.9%,16%,12.6%,2.43%,1.83%,0.51%,3.84%
N=C(N)Nc1ccc(C(=O)Oc2ccc3cc(C(=N)N)ccc3c2)cc1 [Nafamostat mesylate],90.4% and 98.9%,89.4%,77.2%,76%,94.2%,89.4%,83.2%,85.1%
C[n+]1c2ccccc2nc2ccccc21 [Phenazine methosulfate],6.28% and 2.85%,13.5%,4.9%,8.06%,2.87%,1.78%,2.71%,4.56%
CCNC(=O)Nc1ccc(-c2nc(N3CCOC[C@@H]3C)c3c(n2)C(C)(C)S(=O)(=O)C3)cc1,40% and 38.6%,34.4%,56.9%,51%,33.5%,26.9%,29.6%,32%
Cc1[nH]c(/C=C2\C(=O)Nc3ccc(S(=O)(=O)Cc4c(Cl)cccc4Cl)cc32)c(C)c1C(=O)N1CCC[C@@H]1CN1CCCC1,0.5% and 0.24%,81.8%,76.3%,87.6%,42%,46.8%,0.12%,0.09%
C[n+]1ccccc1C=NO [Pralidoxime Iodide],106% and 98.4%,111%,101%,105%,99.2%,106%,105%,118%
Cc1cccc(Nc2nc(-c3ccncc3)cs2)c1,78.1% and 89.2%,70.8%,49.3%,64.4%,74.2%,84.9%,64.3%,66.9%
CCOC(=O)c1ccc(N)cc1 [Benzocaine],92% and 83.9%,94.2%,84%,91.7%,87.9%,92.4%,91.4%,94.6%
O=C(O)Cc1ccccc1Nc1c(Cl)cccc1Cl [Diclofenac Sodium],94.9% and 97.8%,102%,103%,110%,108%,100%,91.1%,102%
CC1(C)O[C@@H]2[C@@H](CO[C@@]3(COS(N)(=O)=O)OC(C)(C)O[C@@H]23)O1 [Topiramate],99.1% and 107%,99.3%,104%,106%,107%,105%,104%,113%
O=C(O)c1cc(I)ccc1NC(=O)[C@H](Cc1ccccc1)NCc1ccccc1,102% and 98.6%,101%,99.9%,103%,99%,101%,110%,119%
COCCOc1cnc2ccn([C@H](C)c3nnc4c(F)cc(-c5cnn(C)c5)cn34)c(=O)c2c1,86.5% and 87.1%,85.7%,86.8%,94.3%,96.7%,93.5%,82%,85.9%
Nc1nc(N)c2nc(-c3cccc(O)c3)c(-c3cccc(O)c3)nc2n1,95% and 105%,88.6%,111%,101%,108%,107%,98.5%,91.4%

Compound,cell viability (K562; SRSF2 genotype: SRSF2 P95H/wt),cell viability (K562; SRSF2 genotype: SRSF2 wt/wt),cell viability (MARIMO; SRSF2 genotype: SRSF2 P95H/wt),cell viability (MARIMO; SRSF2 genotype: SRSF2 wt/wt),cell viability (MOLM14; SRSF2 genotype: SRSF2 P95H/wt),cell viability (MOLM14; SRSF2 genotype: SRSF2 wt/wt),cell viability (OCI-AML2; SRSF2 genotype: P95H/wt),cell viability (OCI-AML2; SRSF2 genotype: wt/wt)
CC(=O)O[C@@]12CO[C@@H]1C[C@H](O)[C@@]1(C)C(=O)[C@H](O)C3=C(C)[C@@H](OC(=O)[C@H](O)[C@@H](NC(=O)OC(C)(C)C)c4ccccc4)C[C@@](O)([C@@H](OC(=O)c4ccccc4)[C@H]21)C3(C)C [Docetaxel Trihydrate],24.8% and 32.4%,32.7%,8.87%,5.68%,8.57%,4.2%,6.94%,13.5%
c1ccc2c(c1)CCCC2C1=NCCN1 (stereo not given) [Tetrahydrozoline HCl],101% and 92.1%,92.9%,92.1%,97.2%,79.5%,90.7%,87.8%,93.8%
O=C(O)CCNc1cc(N2CCc3ccccc3CC2)nc(-c2ccccn2)n1,108% and 104%,99.5%,102%,107%,108%,107%,106%,111%
C=C1C(=O)O[C@H]2[C@H]1CCC(C)=C1CC[C@@](C)(O)[C@@H]12 [Micheliolide],28.9% and 41.7%,64.4%,15.9%,19.8%,7.9%,7.02%,5.22%,11.1%
CCOC(=O)[C@H](CCc1ccccc1)N[C@H]1CS[C@H](c2cccs2)CN(CC(=O)O)C1=O [Temocapril HCl],102% and 101%,98.8%,101%,113%,99.7%,102%,102%,111%
OCC(O)C(O)CO (stereo not given) [Erythritol],100% and 105%,99.9%,98.4%,106%,101%,101%,98.2%,110%
C[C@H](Oc1ccc(S(C)(=O)=O)cc1C(=O)N1CCN(c2ncc(C(F)(F)F)cc2F)CC1)C(F)(F)F,105% and 98.9%,95%,97.1%,107%,97.3%,105%,101%,104%
CN1CCC(=C2c3ccccc3CCc3sccc32)CC1 [Pizotifen malate],89.7% and 97%,95.2%,76.9%,83.8%,76.5%,90.1%,81.4%,83%
Cc1ncc([N+](=O)[O-])n1CCO [Metronidazole (Flagyl)],105% and 104%,109%,107%,109%,104%,103%,106%,111%
COc1ccc(-c2cc(=O)c3c(O)cc(O)cc3o2)cc1 [Acacetin],106%,99.1%,102%,115%,107%,107%,88.7%,102%
CC(C)c1cc2c(N3CCN(C4=NCC(C)(C)S4)CC3)ncnc2s1 [MI-3 (Menin-MLL Inhibitor)],75.8% and 67.2%,67.3%,75.4%,55%,72.2%,72.3%,40.6%,45.1%
Cc1cc(NS(=O)(=O)c2ccc(N)cc2)no1 [Sulfamethoxazole],94.6% and 85.2%,92.6%,89.7%,95.6%,99.8%,91.1%,85.2%,95.5%
CC12CCC(CC1=O)C2(C)C (stereo not given) [Camphor],102%,103%,104%,108%,105%,104%,102%,99.1%
CC1(C)CC[C@]2(NC(=O)C(C)(F)F)CC[C@]3(C)[C@H](C(=O)C=C4[C@@]5(C)C=C(C#N)C(=O)C(C)(C)[C@@H]5CC[C@]43C)[C@@H]2C1 [Omaveloxolone (RTA-408)],9.19% and 4.65%,5.62%,1.12%,0.48%,0.3%,0.25%,0.23%,0.32%
CO[C@H]1/C=C/O[C@@]2(C)Oc3c(C)c(O)c4c(O)c(c(/C=N/N5CCN(C6CCCC6)CC5)c(O)c4c3C2=O)NC(=O)/C(C)=C\C=C\[C@H](C)[C@H](O)[C@@H](C)[C@@H](O)[C@@H](C)[C@H](OC(C)=O)[C@@H]1C [Rifapentine],87.7% and 92.5%,87.4%,78.3%,109%,56.2%,67%,56.1%,57.2%
O=S(=O)(NCCNCC=Cc1ccc(Br)cc1)c1cccc2cnccc12,77.6% and 78%,75.8%,61.2%,69.1%,43.2%,50%,38.7%,43.2%
COc1ccc(CC(=O)O)cc1OC [Homoveratrumic acid],92% and 79.3%,85.9%,89.2%,98.9%,89.3%,92.8%,88.2%,99%
N[C@@H]1CCCN(c2c(/C=C3\SC(=O)NC3=O)cccc2-c2ccccc2)C1,82.5% and 88.2%,81.1%,83.9%,93%,90.8%,105%,78.6%,75.1%
"CC1(C)C2CCC1(C)C(O)C2 (single isomer, unassigned; (-)) [(-)-Borneol]",103%,106%,100%,109%,101%,104%,109%,106%
O=C(O)c1ccc(CN2CCC(CN[C@@H]3C[C@H]3c3ccccc3)CC2)cc1,98.9% and 101%,95.4%,92.3%,91%,98.7%,87.2%,78.3%,91.6%
